Results taken from PubChem BioAssay (NCI).
The panel holds about 79,000 compounds, 15% with a hit somewhere; the sample as a whole holds those more often. Unmarked numbers belong to inactive results. Calls of active or inactive are those of the source. No stated cut-off is given here; in the data, active means growth inhibition above about 70%; inactive means the rest.

Assay: NCI Yeast Anticancer Drug Screen. Data for the mlh1 rad18 strain (AID 175)
Settings: S. cerevisiae mlh1 rad18 strain growth inhibition; at 50.0 µM; stronger effect = higher value
Experimental: Growth inhibition of yeast strains with defined genetic alterations is measured as a screen for potential anti-cancer activity. Selected strains with alterations in DNA damage repair or cell cycle control were exposed to compounds and growth inhibition was measured relative to vehicle treated controls. The strain used in this assay is mlh1 rad18

| Compound | growth inhibition |
| --- | --- |
| CC(=O)Nc1ccc(S(=O)(=O)N/N=C/C(=O)O)cc1 | -16.6% |
| CC1=CCC(CC(=O)O)C1(C)C (stereo not given) | -5% |
| CC(C)CCCC(C)C1CCC2(C)C3CCC(C(C)O)C(C)(CCCO)C3CCC12C (stereo not given) | 55.9% |
| Nc1nc2c(c(-c3ccccc3Cl)n1)COC/C2=C\c1ccccc1Cl | 50% |
| CCN(CC)Cc1cc(N=Nc2cccc3ccccc23)c2ccccc2c1O | 35.7% |
| CCOC(CCc1c(C)nc[nH]c1=O)OCC | -7.9% |
| CCCCC(CC)COC(=O)COc1ccc(C(C)c2ccc(OCC(=O)OCC(CC)CCCC)cc2)cc1 (stereo not given) | -38.2% |
| CCOP(=O)(OCC)/C(C#N)=C/c1cccc([N+](=O)[O-])c1 | 9.25% |
| O/N=C1/C(=C/c2ccc(Br)cc2)CCCC1C(NO)c1ccc(Br)cc1 (stereo not given) | -12.9% |
| C=CCN1C2Cc3cc(OC)c(OC)cc3C1Cc1cc(OC)c(OC)cc12 | -10.3% |
| CC(=O)Oc1ccc2c(c1)CCC1C2CCC2(C)CC(OC(C)=O)CC12 (stereo not given) | -21.8% |
| COc1c(Cl)cc(NC(=S)C#N)cc1Cl | -30.9% |
| COc1cc(C2OC[C@@H]3C(=O)OC[C@H]23)cc(O)c1OC (stereo not given in full) | -23.7% |
| O=[N+]([O-])c1ccc(N=Cc2ccccc2)cc1 | 5.8% |
| CC(C)NCC(O)c1ccc(O)c2ncccc12 (stereo not given) | -7.15% |
| CC(=O)OC[C@@]12CC[C@H]3C(C)(C)CCC[C@]3(C)[C@H]1C[C@@H](C1=CC(=O)O[C@H]1O)O2 | 90% (active) |
| Cc1ccc(S(=O)(=O)N(CCCc2c(Cl)nc(N)nc2Cc2ccccc2)c2ccccc2)cc1 | -4.65% |
| BrCC1OCC2(CO1)COC(CBr)OC2 (stereo not given) | -13.2% |
| CCc1ccc(/C=C/C(=O)C(C)CN(C)C)cc1 (stereo not given) | 9.85% |
| CN1CCS(=O)(=O)NC(Cc2ccccc2)C(=O)N2CCCC2C1=O (stereo not given) | -8.5% |

| Compound | growth inhibition |
| --- | --- |
| Nc1nc(=O)n(C2CC(O)C(CO)O2)cc1I (stereo not given) | 11.2% |
| c1cncc(Cc2nc3ccccc3[nH]2)c1 | -34% |
| CC(=NCCN(CCN=C(C)c1c(O)cc(C)oc1=O)CCN=C(C)c1c(O)cc(C)oc1=O)c1c(O)cc(C)oc1=O | 21.8% |
| CCOC(=O)CC/C(C)=N/NC(=O)c1ccc[n+](C)c1 | 2.65% |
| COc1cc2c3c(c1)[nH]c(=S)n3C(=O)C(C)S2 (stereo not given) | -25.6% |
| O=C(/C=C/c1ccc(OCc2ccccc2)c(OCc2ccccc2)c1)OCc1ccccc1 | -34.8% |
| CSC1=C(CCC(C)CCCC(C)CCCC(C)CCCC(C)CCCC(C)CCCC(C)C)C(=O)c2sccc2C1=O (stereo not given) | -5.95% |
| CN(C)c1ccc(C(=O)O)cc1 | -16.3% |
| COc1ccc(Cl)[n+]([O-])n1 | -29.6% |
| CCOC(=O)/C(O)=C/c1nc2ccccc2nc1C | 14.7% |
| CCOC(=O)CNCc1cccc(Cl)c1 | 24.2% |
| Cc1cc(Cl)cc(Cl)c1OCC(=O)O | 0.05% |
| CC(=O)OC1(C#N)CC2OC1C1N=NN(C(=O)OC(C)(C)C)C21 (stereo not given) | 19.2% |
| C(=NCCN=Cc1ccccc1)c1ccccc1 | -8.9% |
| O=C1CC(N2CCOCC2)c2ccccc21 (stereo not given) | 14.2% |
| CCC1CCC(=O)NC1=O (stereo not given) | 1.5% |
| O=C(O)CCC(=O)CCc1ccccc1C(=O)O | 7.85% |
| CCCCCCCCC(Nc1ccccc1)C(O)CCCCCCCC(=O)O (stereo not given) (tested in a mixture with another compound) | 16.2% |
| O=C(NCCCCCCNC(=O)c1ccccn1)c1ccccn1 | -0.8% |
| N=c1oc2ccccc2cc1-c1nc2ccccc2c(=O)[nH]1 | 17.3% |
